The values below come from PubChem BioAssay (NCI).

This is part of a sample that, as a whole, favours compounds with a hit. Of some 83,000 tested, about 20% had one in any assay.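 Cells were grown in 96-well plates and exposed to the test compound at a single concentration for 48 hours; results are reported as percent growth, with values below 10 considered active.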 Values without a mark were called inactive. The source made the active and inactive calls.

For the assay, the system named is MDA-MB-231 breast. In words: NCI-60 one-dose screen, 48 h (100 = growth as untreated, 0 = no growth, -100 = all killed). Particulars: 10 µM unless noted.
On to `O=C(c1cccc(C(=O)c2ccc3c4c(cccc24)C(=O)N(c2ccccc2)C3=O)c1)c1ccc2c3c(cccc13)C(=O)N(c1ccccc1)C2=O`, for which the growth was 91.1%.

On to `Cc1ccc[n+](CCC(N)=O)c1`, for which the growth is 92.3%.

As to `Cc1ccc2nc(N)nnc2c1`, the growth is 127%.

Consider `CCOc1ccncc1[N+](=O)[O-]`, for which the growth is 114%.

Regarding `Oc1cc(O)c2c(c1)O[C@H](c1ccc(O)c(O)c1)[C@@H](O)C2`, the growth is 98.4%.

Take `Cn1c(=O)c2nc3c(=O)n(C)c(=O)n(C)c3nc2n(C)c1=O`: the growth is 109%.

Regarding `C=CCOc1ccc(Cl)cc1Cl`, the growth was 91.5%.

As to `CCOC(=O)/C(O)=C(\C=N\C(=S)Nc1ccc(Cl)c(Cl)c1)C(=O)OCC`, the growth was 94.3%.

`CCOc1ccc(NC(=S)N2CCC(CCCC3CCN(C(=S)Nc4ccc(OCC)cc4)CC3)CC2)cc1`: the growth is 92.4%.

In the case of `Clc1ccc(C(SCc2ccccc2)SCc2ccccc2)cc1`, the growth was 99.9%.

As to `CC(=O)C1C(=O)C(=O)N(c2ccc(Cl)c(Cl)c2)C1=O` (stereo not drawn), the growth is 101%.

As for `Cc1cc(Cl)cc(Cc2cc(Cl)cc(C)c2O)c1O`, the growth is 1.11% (active).

For the compound `c1ccc(Oc2c3ccccc3nc3ccccc23)cc1`, the growth is 31.2%.

On to `O=[N+]([O-])c1ccc2[nH]c(=S)n(/C=C(/c3ccc(Cl)cc3Cl)S(=O)(=O)Cc3ccc(Cl)cc3Cl)c2c1`, for which the growth was 96.2%.

`N#C/C(=C\c1ccc(C#N)cc1)C(=O)c1ccccc1`: the growth was 104%.

With `COc1cc(OC)c(NC(=O)C(Sc2nc(C)cc(C)c2C#N)c2ccccc2)cc1Cl` (stereo not drawn), the growth was 106%.

As for `O=c1nc(Nc2cccc(Cl)c2)oc2cc(Cl)oc(=O)c12`, the growth was 50.9%.

On to `C/C(O)=C(/C=N\C(=S)Nc1ccc(S(=O)(=O)Nc2nccs2)cc1)C(=O)Nc1ccccc1C`, for which the growth is 87%.

On to `CC(O)C(F)(F)C(F)(F)C(F)(F)F` (stereo not drawn), for which the growth was 118%.

Consider `CCOP(=O)(NC(c1ccccc1)c1ccccc1)OCC`, for which the growth is 106%.

As to `CC(=O)OCC1OC(n2cnc3c(=S)nc(N)[nH]c32)C(OC(C)=O)C1OC(C)=O` (stereo not drawn), the growth was 63.5%.

For `CCCCn1cnc2c(=O)[nH]cnc21`, the growth was 98.4%.

For `O=C(NCc1ccccc1)/C(=C/c1ccccc1)NC(=O)c1ccccc1`, the growth was 92.6%.

Take `O=CNCCc1ccccc1`: the growth is 105%.

Turning to `COC1OC(C(COC(C)=O)OC(C)=O)C(OC(C)=O)C(OC(C)=O)C1OC(C)=O` (stereo not drawn), the growth was 126%.

`O=S(Cc1ccccc1)/C(=C/NC(=S)Nc1cc(Cl)ccc1Cl)c1ccccc1` (stereo not drawn): the growth was 100%.

For `Cc1c(Cl)cccc1N=C=S`, the growth was 130%.

With `CC(=O)C1C(=O)C(=O)N(c2cccc([N+](=O)[O-])c2)C1=O` (stereo not drawn), the growth is 107%.

On to `CCOc1ccc2c(c1)c(C)cc(C)[n+]2CC`, for which the growth was 91.3%.

Regarding `S=CN1CCCCC1`, the growth was 108%.

In the case of `Cc1nc(C)c(C(=O)O)cc1C(=O)O`, the growth is 108%.

Regarding `Cc1cc(CC(=O)NCCO)n(CCO)c(=O)c1`, the growth is 109%.

`NC(CSSCC(N)C(=O)O)C(=O)O` (stereo not drawn): the growth is 2.86% (active).

Consider `C/C(O)=C(/C=N/C(=S)Nc1ccccc1)C(=O)Nc1ccccc1C`, for which the growth was 99.7%.

With `CC(C)(C)[Si](C)(C)OCC1OC(n2cnc3c(N)ncnc32)CC1OS(C)(=O)=O` (stereo not drawn), the growth was 102%.

Turning to `NNC(=O)N/N=C1\C(=O)N(c2nccs2)C(=O)C(=O)C1c1nc2ccccc2s1` (stereo not drawn), the growth is 90.4%.

Consider `C(=C\c1ccncc1)/c1ccncc1`, for which the growth was 110%.

In the case of `CC(=O)NCNC(C)=O`, the growth was 118%.
